Assay outcomes from PubChem BioAssay.
Only some compounds are listed: those with a hit (about 6% of all), similar ones and a draw of the others.
Tau FP inhib = inhibitors of human tau fibril formation; Potency, µM (top dose mostly 57.7 µM), inactives show top-dose activity, negative = inhibition, usual class: inhibitors; K18 P301L tau heparin fibrillization, Alexa594 FP, 6 h; P10636; AID 1468; actives 0.39% (n = 280,000); further: nearly all actives have a fitted effect of over 55% in size
Target sequence (P10636 561-689 P618L limits assumed): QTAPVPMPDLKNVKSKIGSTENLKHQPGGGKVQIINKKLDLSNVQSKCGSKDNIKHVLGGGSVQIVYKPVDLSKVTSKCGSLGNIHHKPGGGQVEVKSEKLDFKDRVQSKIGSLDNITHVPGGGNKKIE
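Recombinant K18 P301L […], labeled with Alexa 594 at 0.24 uM over 15 uM unlabeled; heparin inducer 20 uM final; 37 C, 6 hr; FP endpoint.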
Tau fluor counter = counter-screen for tau fibril formation inhibitors; tau K18 P301L Alexa594 fluorescence, heparin fibrillization; Potency, µM (titrated, usually from 57.7 µM), for inactives: at the top dose activity change, negative = decrease; actives 0.93% (n = 280,000); AID 1463; further: nearly all actives have a fitted effect of over 55% in size
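Human K18 P301L tau (15 uM unlabeled plus 0.24 uM Alexa 594-labeled, final) in 100 mM sodium acetate pH 7 was mixed with compound and 20 uM heparin and incubated 6 hr at 37 C.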
Sfp inh = inhibitors of Bacillus subtilis Sfp phosphopantetheinyl transferase | Potency, µM, without a hit: largest response in the series, negative = inhibition, most hits filed as inhibitors | actives 3.5% (n = 310,000) | Biochemical Sfp PPTase activity, qHTS | Q9F4F7 | AID 1490;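 further: the enzyme is Sfp with the accession as filed and its product quenches rhodamine fluorescence; 0% = enzyme reaction without inhibitor and -100% = no enzyme wells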
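Reaction rates are the 30-min fluorescence difference (ex 525, em 598 nm) in wells containing 15 nM Sfp, 5 uM rhodamine-CoA and 12.5 uM BHQ-2-YbbR at pH 7.6 with 10 mM MgCl2.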
PLK1 PBD block = PLK1 (human) polo-box domain binding inhibition; Plk1 PBD binding of FITC phosphopeptide, fluorescence polarization; Potency, µM, without a hit: max response, negative = inhibition, actives largely listed as inhibitors; P53350; AID 720504; actives 2.8% (n = 360,000); further: series mostly up to about 57 µM; nearly all actives have a fitted effect of over 65% in size
Tau fibril ThT = tau fibrillization inhibition (ThT binding); P10636; Potency, µM (top dose mostly 57.4 µM), for inactives: at the top dose activity, negative = inhibition, most hits filed as inhibitors; recombinant tau K18 P301L (four-repeat tau fragment), heparin-induced fibrillization, ThT fluorescence; actives 2.1% (n = 270,000); further: nearly all actives have a fitted effect of over 55% in size
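Tau K18 P301L fragment (15 uM unlabeled plus 0.24 uM Alexa 594-labeled) in 100 mM sodium acetate pH 7 with compound, fibrillization induced by 20 uM heparin for 6 hr at 37 C. Thioflavin T (30 uM) added, fluorescence read after 1 hr (ex 450, em 510 nm).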
VDR inhibitor = vitamin D3 receptor (human) inhibition; actives 0.93% (n = 400,000); Potency, µM, for inactives: max response, negative = inhibition, hits mostly inhibitors; VDR-SRC2-3 peptide fluorescence polarization, 2 h; AID 504847; P11473
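Measured by FP: displacement of SRC2-3 coactivator peptide from VDR by library compounds, following a two-hour ambient incubation.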
An asterisk follows results filed as active; ? = inconclusive; / = not tested or not shown; ! = a repeat was not active; [ ] = remark or other dose. The call rests on the fitted dose curve; in most records, active means well fitted curve in the direction sought with a large enough effect; inconclusive means small, poorly fitted or top-dose-only effect, or another doubt; inactive means no such curve, though single readings can be large; an effect the other way counts as inactive or inconclusive. Unless noted, on the % scale 0 is the no-effect control and ±100 the full control effect; potency means the concentration at half of the fitted maximal effect.

SMILES	Tau FP inhib	Tau fluor counter	Sfp inh	PLK1 PBD block	Tau fibril ThT	VDR inhibitor
CCN1CCN(C(=S)c2ccc(SC)cc2)CC1	-5%	-11%	28µM*	19µM*	-14%	?
CSCC[C@H](NC(=O)c1ccc(Br)o1)c1nnc2ccccn12	/	/	17%	11µM*	/	?
CN1C(=O)/C(=C/c2ccc(O)c([N+](=O)[O-])c2)N(C)C1=S	1%	-19%	?	-10%	4.5µM*	5%
Cc1cc(C)n(-c2nc3cc(Cl)c(Cl)cc3nc2Nc2ccc(F)cc2C)n1	-2%	-1%	/	/	-3%	-21%
O=[N+]([O-])c1ccc(S(=O)(=O)Nc2ccc(-c3ccccc3)cc2)cc1	/	/	/	-14%	/	/
O=S(=O)(O)Sc1ccccc1	/	/	/	6µM*	/	/
C/C(=N\Nc1ccc(C(=O)O)cc1)c1ccc(Cl)s1	/	/	10µM*	-2%	/	-8%
CCCCn1c(-c2ccsc2)nc2c1c(=O)[nH]c(=O)n2CCC	-4%	-5%	35µM*	-3%	1%	?
Cc1ccc(S(=O)(=O)NN=CC2(c3ccccc3)CC2)cc1	/	/	/	4%	/	/
COc1cc(/C=C2\C(=O)N(C)C(=S)N2C)ccc1O	12%	-14%	-9%	19%	?	-19%
Cc1nn(C)cc1C1C2=C(CC(C)(C)CC2=O)N(c2ccccc2)C2=C1C(=O)CC(C)(C)C2	?	-7%	3%	-14%	-10%	0%
Cc1cc(OC(=O)c2ccccc2F)c([N+](=O)[O-])c(=O)[nH]1	/	/	12%	4%	/	12%
O=C(CNC(=O)C1CCCCC1)OCc1ccccc1	/	/	/	/	/	-15%
CC(=O)Nc1ccc(N2C(C(C)=O)=NN(c3ccccc3)C2c2cccs2)cc1 (stereo not drawn)	0%	25µM*[quencher]	0%	4%	?	-1%
Cc1cc(C)c2c(N)c(C(=O)N3CCc4ccccc4C3)sc2n1	0%	-11%	56µM*	-7%	?	7%
O=C1C=CC(=Nc2ccc(F)cc2)O1	/	/	/	?	/	79µM*
COc1cc(/C=C/c2ccccc2)cc(OC)c1	/	/	/	-1%	/	0%
NNC(=O)c1[nH]c2ccc(Br)cc2c1-c1ccccc1	0%	?	-11%	-5%	-8%	?
CCN1CCN(CCNC(=O)c2ccc3c(c2)N(Cc2ccc(F)cc2)C(=O)/C(=C/c2ccccc2)S3)CC1	?	?	50µM*	7%	?	-3%
O=c1c(O)cccc2cc(O)c(O)c(O)c12	11µM*	2.5µM*[quencher]	6.3µM*!	8.4µM*	3.2µM*	20µM*!
Cc1ccc(N2CCN(C(=O)CCS(=O)(=O)c3cc4c(cc3Cl)NC(=O)CO4)CC2)c(C)c1	1%	?	/	/	-11%	6%
Nc1nc2nc(-c3ccccc3)cc(=O)n2[nH]1	6%	6%	14%	-7%	6%	1%
CCOc1cccc(C(=O)c2ccc(O)c(O)c2O)c1	?	?	-79%	/	22µM*	?
O=C(C1=C(O)/C(=C/c2ccc(O)cc2)CCC1)C(F)(F)F	?	?	-22%	8%	28µM*	-10%
Cc1ccc2[nH]cc(C(=O)CCl)c2c1	9%	-1%	12%	15µM*	9%	-23%
Cc1cc(C)c(NC(=O)CSc2nc3ccccc3nc2N2CCCCC2)c(C)c1	-6%	-6%	/	/	-14%	3%
